# Screens (PubChem BioAssay)
# Sampled rows, rich in hits. Any-hit rate of the full collection: about 4%.
# CCHF vOTU inh-1 = CCHFV vOTU protease inhibitors, primary screen, biochemical, Pep-AMC substrate, fluorescence; inhibition, % at 11.5 µM; 370,000 tested, 0.55% active; AID 651958, 2012; note: 0% = vehicle wells with enzyme and 100% = no enzyme wells
# Mtb betalactam = beta-lactam sensitization of Mtb H37Rv, H37Rv. M. tuberculosis H37Rv growth with meropenem, percent inhibition. inhibition, % at 25 µM. 330,000 tested, 0.27% active. AID 434955, 2010; call rule not given here;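 note: growth measured after seven days incubation then overnight dye step; 0% = bacteria only wells and 100% = bacteria with antibiotic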
# GDH-TPI inh = GDH-TPI coupling enzyme inhibitors, primary screen, artefact control for M. tuberculosis FBA inhibitor project, biochemical, absorbance, full deck | 360,000 tested, 1.2% active | AID 588335, 2011 | GDH-TPI coupled enzyme counterscreen, NADH absorbance | inhibition, % at 4.8 µM;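 note: 0% = DMSO wells and 100% = wells lacking the enzyme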
# MazF activator = activators of E. coli MazEF toxin-antitoxin RNase, primary screen, biochemical, fluorescence, uHTS | FAM/BHQ RNA-DNA oligo cleavage fluorescence, 5 h | activation, % at 20 µM | 350,000 tested, 0.32% active | AID 504720, 2011; in the data active = activation above about 50%
# Target sequence (P0AE70 whole entry, looked up): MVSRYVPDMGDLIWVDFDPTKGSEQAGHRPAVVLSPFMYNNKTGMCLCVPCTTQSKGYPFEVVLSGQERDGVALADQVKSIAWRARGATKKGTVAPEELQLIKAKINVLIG
# FBA Mtb inh = Mtb FBA enzyme inhibitors, primary screen, biochemical, fluorescence, strain H37Rv; Fructose-bisphosphate aldolase (Mycobacterium tuberculosis (strain ATCC 25618 / H37Rv)), …; purified M. tuberculosis FBA, fluorescence read-out; inhibition, % at 1 µM; 360,000 tested, 2.3% active; AID 588726, 2011; in the data active = inhibition above about 27%;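 note: 0% = vehicle and 100% = reference inhibitor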
# Target sequence (P9WQA3 whole entry, looked up): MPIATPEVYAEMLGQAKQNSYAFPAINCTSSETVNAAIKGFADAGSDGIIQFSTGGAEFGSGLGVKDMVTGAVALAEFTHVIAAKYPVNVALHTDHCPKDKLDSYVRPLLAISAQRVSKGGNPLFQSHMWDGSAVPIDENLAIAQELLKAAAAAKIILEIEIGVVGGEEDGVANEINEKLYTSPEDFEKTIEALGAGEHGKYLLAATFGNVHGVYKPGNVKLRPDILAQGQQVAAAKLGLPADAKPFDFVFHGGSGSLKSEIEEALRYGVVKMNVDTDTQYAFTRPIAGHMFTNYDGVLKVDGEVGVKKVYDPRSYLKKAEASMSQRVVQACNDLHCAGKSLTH
# CCHF vOTU inh-2 = CCHFV vOTU protease inhibitors, confirmation, biochemical, Pep-AMC substrate, fluorescence | Recombinant CCHFV vOTU | 1,900 tested, 17% active | inhibition, % at 11.5 µM | shares compounds with CCHF vOTU inh-1
# The depositor's hits bear a star; u = inconclusive; x = not tested or not shown. Cut-off read from the data, not from the text of the source, unless noted: active = inhibition above about 30%; inactive = the rest.
SMILES,CCHF vOTU inh-1,Mtb betalactam,GDH-TPI inh,MazF activator,FBA Mtb inh,CCHF vOTU inh-2
CSc1nc(-c2ccccc2)cc(C(F)(F)F)c1C#N,-12,3,7,5,2,x
CCOC(=O)c1nn(-c2ccc(Cl)cc2)c2nc(-c3ccc(C)cc3)c(C#N)c(=O)n12,-12,16,6,-6,6,x
CC(C)CCNC(=O)c1c(N)n(Cc2ccc3c(c2)OCO3)c2nc3ccccc3nc12,54*,32,1,-2,3,-14
CCn1c(=O)c(C(=O)NCCN2CCCCC2)c(O)c2ccccc21,34*,-5,6,-1,1,-12
COC(=O)[C@]12C[C@H](CC(=O)NCCC(C)C)C(=O)N(Cc3ccc4c(c3)OCO4)C1=C[C@H](C(C)(C)C)O[C@@H]2C,32*,x,x,x,x,-3
COCC(=O)N1CCC(C(=O)NC2CCCc3ccccc32)CC1 (stereo not given),0,x,x,x,x,x
CCCn1c(=O)c(C(=O)c2ccccc2)nc2ccccc21,0,1,20,2,-3,x
CC(C)CCOP(=O)(c1ccc(N(C)C)cc1)C(O)c1ccc(Cl)cc1Cl (stereo not given),41*,9,16,6,-1,1
CC1(Cc2cccc(C(F)(F)F)c2)C(=O)Nc2ccc(-c3ccc(F)c(Cl)c3)cc21 (stereo not given),32*,x,4,x,-3,-1
COc1cc(C=Nn2c(-c3cc(-c4ccccc4)n[nH]3)n[nH]c2=S)ccc1OC(C)=O,30*,x,x,x,x,-12
CCCCCCC[C@@H](C/C=C/CCC(=O)N(C)C/C(=C/Cl)C/C(=C\C(=O)N1C[C@H](O)CC1=O)OC)OC,31*,-7,5,20,-1,13
NC(=S)NNc1cccc2cccnc12,101*,8,8,6,-5,34*
CN(C)C(=O)NCCCC#Cc1ccccc1,-3,x,x,x,x,x
CCc1ccc2c(CN3CCN(S(=O)(=O)c4cccs4)CC3)cc(=O)oc2c1,35*,-2,6,-13,2,-6
COC(=O)c1ccsc1NS(C)(=O)=O,31*,x,x,x,x,-19
CC(NC(=O)Nc1ccc(O)cc1)(C(F)(F)F)C(F)(F)F,52*,-11,4,13,-1,-2
CCN(CC)CCOc1ccccc1OC,9,-5,7,-1,0,x
CC(C)CN(C(=O)COC(=O)c1cccc2ccccc12)c1c(N)n(Cc2ccccc2)c(=O)[nH]c1=O,-9,-2,12,-9,0,x
Cc1cccc(C)c1NC(=O)C1(C)CSCC(=O)N1CCOc1ccccc1 (stereo not given),31*,x,x,x,x,4
COC(=O)[C@]12C[C@H](CC(=O)N3CCN(C(=O)C4CC4)CC3)C(=O)N(Cc3ccccc3)C1=C[C@H](COCc1ccccc1)O[C@@H]2C,-2,x,x,x,x,x
CCOC(=O)c1cnc2c(C)cccc2c1NCc1ccco1,-8,15,8,-4,10,x
O=C(Nc1cccc2ccccc12)C1CCN(C(=O)NCc2ccccc2)CC1,35*,-2,2,-6,1,4
CCCC[C@@H]1C=C(C(=O)O)[C@H](c2ccc(CC)cc2)N1S(=O)(=O)c1ccc(C)cc1,30*,0,14,-3,2,21
Fc1ccccc1-c1nc2ncccc2o1,-5,-4,-3,1,6,x
COC(=O)[C@]12C[C@H](CC(=O)NCCC(C)C)C(=O)N(Cc3cccc4ccccc34)C1=C[C@H](C(C)C)O[C@@H]2C1CC1,25,x,x,x,x,x
SMILES,CCHF vOTU inh-1,Mtb betalactam,GDH-TPI inh,MazF activator,FBA Mtb inh,CCHF vOTU inh-2
COc1ccc(/C=C2/SC(=S)N(CCC(=O)Nc3cccnc3)C2=O)cc1OC,-17,x,-12,-6,-3,x
CNc1ccc2nc3ccccc3[n+](C)c2c1,102*,99,-9,-50,-1,79*
Cc1ccc(Cn2nnnc2CN2CCC(NC(=O)c3ccc(Br)cc3)CC2)cc1,2,-3,2,7,2,x
COC(=O)[C@]12C[C@H](CC(=O)NCc3cccc4ccccc34)C(=O)N(Cc3ccc4c(c3)OCO4)C1=C[C@H](C(C)C)O[C@@H]2C1CC1,15,x,x,x,x,x
CC(C)CCOP(=O)(c1ccc(N(C)C)cc1)C(O)c1ccccc1F (stereo not given),6,-2,-5,-4,6,x
COC(=O)C1CN(Cc2ccccc2)CCS(=O)(=O)N1Cc1ccc(Cl)cc1 (stereo not given),-2,x,x,x,x,x
Cc1ccc(/C=C/C(=O)Nc2nccs2)o1,51*,1,52*,14,1,2
CCOC(=O)N=Nc1c2ccccc2c2nc3no[nH]c3nc12,59*,x,13,25,-1,86*
COC(=O)[C@]12C[C@H](CC(=O)N3CCN(C(=O)C4CC4)CC3)C(=O)N(Cc3ccc4c(c3)OCO4)C1=C[C@H](C(C)C)O[C@@H]2C1CC1,4,x,x,x,x,x
COc1ccc(-c2nnc(SCC(=O)NN=C(C)c3cccc4ccccc34)n2-c2ccccc2)cc1,8,x,x,x,x,x
Cc1oncc1-c1cn2ccccc2n1,3,-6,7,-1,22,x
S=c1[nH]nc(-c2cc(-c3ccccc3)n[nH]2)n1N=Cc1c[nH]c2ccccc12,-1,x,x,x,x,x
COc1ccc(OC)c(S(=O)(=O)n2c(CN3CCOCC3)nc3ccccc32)c1,-6,x,x,x,x,x
COCCn1cc(C(=O)NCCN(C)C)c2c3ccccc3n(C)c2c1=O,-9,4,12,-6,22,x
COc1cc(OC)c([N+](=O)[O-])cc1/C=N/NC(=O)c1ccncc1,34*,99,9,8,0,5
O=C1C=C(Nc2cccnc2)c2ccccc2C1=O,98*,x,10,6,-3,96*
COCCCNC(=O)c1c(N)n(/N=C/c2cccs2)c2nc3ccccc3nc12,1,27,0,-8,-1,x
Cc1cc(-c2ccccc2)nc2oc3c(c12)NC(=O)CN(c1ccccc1)C3=O,-9,-4,10,8,5,x
CCc1ccc(S(=O)(=O)/N=C2\C=C(NS(=O)(=O)c3ccccc3)C(=O)c3ccccc32)cc1,54*,x,13,-3,-9,11
